Assay results from PubChem BioAssay (NCI).
Compounds without any hit were thinned out: in the full panel of roughly 79,000, 15% have a hit. Active and inactive are the calls of the source. No stated cut-off is given here; in the data, active means growth inhibition above about 70%; inactive means the rest.

Experiments:
[1] = NCI Yeast Anticancer Drug Screen. Data for the rad52 strain (AID 147);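 further: 0% = growth of vehicle-treated control cultures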; conditions: S. cerevisiae rad52 mutant growth inhibition, active compounds read high
Summary of the method: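 The repair-mutant yeast strain was incubated with compounds, then growth was read and inhibition derived relative to vehicle.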

[2] = NCI Yeast Anticancer Drug Screen. Data for the wt1 strain (AID 149);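 further: 0% = growth of vehicle-treated wt1 cultures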; conditions: S. cerevisiae wt1 strain (SPY 50644) growth inhibition, active compounds read high
Summary of the method: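 wt1 yeast, compound-treated; % growth inhibition vs vehicle control.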

[3] = NCI Yeast Anticancer Drug Screen. Data for the rad50EPP+ strain (AID 151);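 further: 0% = growth of vehicle-treated control cultures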; conditions: S. cerevisiae rad50 mutant strain, active compounds read high
Summary of the method: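 Vehicle-normalised growth inhibition; rad50EPP+ yeast strain, altered in DNA damage repair, compound-treated.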

[4] = NCI Yeast Anticancer Drug Screen. Data for the rad50 strain (AID 155);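 further: 0% = growth of vehicle-only cultures of the same strain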; conditions: S. cerevisiae rad50 strain growth inhibition, active compounds read high
Summary of the method: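 Genetically altered yeast (DNA repair pathway); compound treatment; growth inhibition vs vehicle ctrl.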

[5] = NCI Yeast Anticancer Drug Screen. Data for the mec2-1 strain (AID 157); conditions: S. cerevisiae mec2-1 strain, active compounds read high
Summary of the method: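 Mutant yeast (mec2-1) grown with compound; growth inhibition relative to vehicle control reported.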

[6] = NCI Yeast Anticancer Drug Screen. Data for the rad14 strain (AID 159);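 further: 0% = growth of vehicle-treated control cultures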; conditions: S. cerevisiae rad14 strain growth inhibition, active compounds read high
Summary of the method: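 Test compounds were applied to a repair-deficient yeast strain. Its growth was then compared with that of cultures given vehicle alone, and inhibition was expressed relative to those controls.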

[7] = NCI Yeast Anticancer Drug Screen. Data for the sgs1 mgt1 strain (AID 161);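 further: 0% = growth of cultures given vehicle only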; conditions: S. cerevisiae sgs1 mgt1 strain, active compounds read high
Summary of the method: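 Yeast cells carrying a defined DNA-repair defect were exposed to test compounds. Growth inhibition was measured relative to vehicle-treated controls.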

[8] = NCI Yeast Anticancer Drug Screen. Data for the CLN2oe strain (AID 163);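 further: 0% = growth of vehicle-only control cultures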; conditions: S. cerevisiae CLN2oe strain, active compounds read high
Summary of the method: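 Compounds are applied to yeast harbouring a defined cell-cycle control change; reduced growth compared with vehicle-treated controls gives the value.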

[9] = NCI Yeast Anticancer Drug Screen. Data for the cln2 rad14 strain (AID 165);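 further: 0% = growth equal to vehicle treated cultures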; conditions: S. cerevisiae cln2 rad14 strain, active compounds read high
Summary of the method: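 Readout is yeast growth inhibition versus vehicle-treated controls, using a strain with cln2 and rad14 alterations exposed to compound.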

[10] = NCI Yeast Anticancer Drug Screen. Data for the bub3 strain (AID 167); conditions: S. cerevisiae bub3 mutant strain, active compounds read high
Summary of the method: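 Yeast carrying a defined mutation is treated with each compound, and growth is compared with that of vehicle-exposed cells to give inhibition.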

[11] = NCI Yeast Anticancer Drug Screen. Data for the wt2 strain (AID 169);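 further: 0% = growth of vehicle-treated yeast cultures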; conditions: S. cerevisiae wt2 strain growth inhibition, active compounds read high
Summary of the method: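 Against vehicle-treated controls, the growth of yeast exposed to each compound was compared, and the inhibition was recorded.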

[12] = NCI Yeast Anticancer Drug Screen. Data for the mlh1 strain (AID 171);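 further: 0% = growth of vehicle-treated control cultures of the same strain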; conditions: S. cerevisiae mlh1 strain growth inhibition, active compounds read high
Summary of the method: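 Measured: yeast growth. Reference: vehicle-treated controls. Organism: strain with a defined alteration affecting DNA damage repair or cell cycle control, treated with compound.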

[13] = NCI Yeast Anticancer Drug Screen. Data for the sgs1 strain (AID 173);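 further: 0% = growth of vehicle-only control cultures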; conditions: S. cerevisiae sgs1 mutant, active compounds read high
Summary of the method: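 Each compound was added to cultures of the altered yeast strain. Growth was recorded, and inhibition was derived by comparison with vehicle controls.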

[14] = NCI Yeast Anticancer Drug Screen. Data for the mlh1 rad18 strain (AID 175); conditions: S. cerevisiae mlh1 rad18 strain growth inhibition, active compounds read high
Summary of the method: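 Genetically defined yeast (DNA repair-deficient) exposed to compounds; growth inhibition determined relative to vehicle.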

[15] = NCI Yeast Anticancer Drug Screen. Data for the rad18 strain (AID 177); conditions: S. cerevisiae rad18 mutant growth inhibition, active compounds read high
Summary of the method: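 Vehicle-treated cultures served as the baseline for scoring compound-induced growth inhibition in DNA-repair-mutant yeast.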

[16] = at 5.0 µM (retest, dose inferred, filed as 0.5)
[17] = at 50.0 µM (retest, dose inferred, filed as 5.0)

Measured: growth inhibition

CCCCCCCN1C(=O)c2ccccc2C1=O
active: [4]; at 50.0 µM 83.9% | [10]; at 50.0 µM 73.8% | [14]; at 50.0 µM 86.6%
inactive: [1]; at 1.2 µM -1% | [1]; at 3.7 µM -1% | [1]; at 11.0 µM -3% | [1]; at 33.0 µM 11% | [1]; at 100.0 µM 28% | [2]; at 1.2 µM 0% | [2]; at 3.7 µM -1% | [2]; at 11.0 µM -1% | [2]; at 33.0 µM -1% | [2]; at 100.0 µM 0% | [3]; at 1.2 µM 0% | [3]; at 3.7 µM -1% | [3]; at 11.0 µM 8% | [3]; at 33.0 µM 25% | [3]; at 100.0 µM 35% | [4]; at 1.2 µM -2% | [4]; at 3.7 µM 5% | [4]; [16] -17% | [4]; at 11.0 µM 7% | [4]; at 33.0 µM 26% | [4]; [17] 3% | [4]; at 100.0 µM 22% | [5]; at 1.2 µM -5% | [5]; at 3.7 µM -8% | [5]; [16] -10% | [5]; at 11.0 µM -27% | [5]; at 33.0 µM -6% | [5]; [17] 11% | [5]; at 50.0 µM 53.2% | [5]; at 100.0 µM -11% | [6]; at 1.2 µM -1% | [6]; at 3.7 µM -10% | [6]; at 11.0 µM 4% | [6]; at 33.0 µM 13% | [6]; at 100.0 µM 2% | [7]; [16] -14% | [7]; [17] 19% | [7]; at 50.0 µM 67.8% | [8]; at 1.2 µM -1% | [8]; at 3.7 µM -2% | [8]; at 11.0 µM -4% | [8]; at 33.0 µM -6% | [8]; at 100.0 µM -11% | [9]; [16] -7% | [9]; [17] -8% | [9]; at 50.0 µM 30.6% | [10]; at 1.2 µM 3% | [10]; at 3.7 µM -4% | [10]; [16] -17% | [10]; at 11.0 µM 28% | [10]; at 33.0 µM 36% | [10]; [17] 34% | [10]; at 100.0 µM 37% | [11]; at 1.2 µM -2% | [11]; at 3.7 µM -1% | [11]; at 11.0 µM 0% | [11]; at 33.0 µM 11% | [11]; at 100.0 µM 45% | [12]; at 1.2 µM -12% | [12]; at 3.7 µM -6% | [12]; at 11.0 µM -19% | [12]; at 33.0 µM -19% | [12]; at 100.0 µM 1% | [13]; at 1.2 µM 0% | [13]; at 3.7 µM -1% | [13]; at 11.0 µM 2% | [13]; at 33.0 µM 14% | [13]; at 100.0 µM 44% | [14]; [16] -31% | [14]; [17] 56% | [15]; at 1.2 µM -1% | [15]; at 3.7 µM -5% | [15]; at 11.0 µM -1% | [15]; at 33.0 µM 13% | [15]; at 100.0 µM 28%
